Tau fluor counter: counter-screen for tau fibril formation inhibitors; Potency, µM (titrated, usually from 57.7 µM); AID 1463; 0.93% of 280,000 active; tau K18 P301L Alexa594 fluorescence, heparin fibrillization; note: nearly all actives have a fitted effect of over 55% in size
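Human tau K18 P301L (15 uM unlabeled, 0.24 uM Alexa 594-labeled) in 100 mM sodium acetate pH 7 with 20 uM heparin, 6 hr at 37 C. ThT 30 uM added, 1 hr ambient; Alexa 594 FP and total fluorescence read at 555/632 nm.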
FBPA coupling cs: counter-screen for Giardia aldolase inhibitors: coupling enzyme system; activity change, negative = inhibition, % at 58.2 µM, hits read low; coupling enzyme system counterscreen, AmpLite Red fluorescence; AID 2472; 0.67% of 290,000 active; in the data active = activity change below about -30%
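Activity here indicates interference with the coupling reaction, not aldolase inhibition. Compounds at 57.5 uM final met coupling enzymes for 10 min at RT; substrate and AmpLite Red detection followed, with a 525/598 nm fluorescence read after 20 min.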
KDM4E inh: JMJD2E (human) inhibition | B2RXH2 | JMJD2E catalytic domain, FDH-coupled NADH fluorescence (FDH is formaldehyde dehydrogenase) | Potency, µM (top dose mostly 57.1 µM), usual class: inhibitors | 1.6% of 230,000 active; active = well fitted inhibition curve with a large enough effect, not every such curve was filed as active; inconclusive = small, poorly fitted or top-dose-only effect, or another doubt; inactive = no such curve, though single readings can be large or run the other way; note: nearly all actives have a fitted effect of over 50% in size
Target sequence (B2RXH2 1-337 limits assumed): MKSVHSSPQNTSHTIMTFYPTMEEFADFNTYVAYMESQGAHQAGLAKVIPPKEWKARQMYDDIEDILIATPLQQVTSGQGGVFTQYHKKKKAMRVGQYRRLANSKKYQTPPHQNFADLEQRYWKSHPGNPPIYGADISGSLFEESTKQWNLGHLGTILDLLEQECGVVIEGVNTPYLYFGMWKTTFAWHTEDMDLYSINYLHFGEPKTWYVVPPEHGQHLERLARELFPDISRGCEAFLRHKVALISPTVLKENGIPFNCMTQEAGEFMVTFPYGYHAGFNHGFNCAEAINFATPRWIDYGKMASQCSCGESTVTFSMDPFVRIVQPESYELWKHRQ
Tau fibril FP: inhibitors of human tau fibril formation; K18 P301L tau heparin fibrillization, Alexa594 FP, 6 h; 0.39% of 280,000 active; Potency, µM (top dose mostly 57.7 µM), usual class: inhibitors; P10636; AID 1468; note: nearly all actives have a fitted effect of over 55% in size
Target sequence (P10636 561-689 P618L limits assumed): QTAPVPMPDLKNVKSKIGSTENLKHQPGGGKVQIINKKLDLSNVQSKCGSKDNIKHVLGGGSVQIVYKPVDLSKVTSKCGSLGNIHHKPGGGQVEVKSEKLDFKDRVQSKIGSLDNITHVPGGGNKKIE
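Steps: dispense K18 P301L tau (15 uM plus 0.24 uM Alexa 594 tracer, final) in pH 7 sodium acetate; add compound; add heparin (20 uM final); incubate 6 hr, 37 C; add ThT (30 uM final); after 1 hr ambient, read FP.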
Tau ThT inhib: blocks human tau fibril formation measured by thioflavin T; P10636; recombinant tau K18 P301L (four-repeat tau fragment), heparin-induced fibrillization, ThT fluorescence; Potency, µM (titrated, usually from 57.4 µM), usual class: inhibitors; 2.1% of 270,000 active; AID 1460; note: nearly all actives have a fitted effect of over 55% in size
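Recombinant human tau K18 fragment […] carrying P301L, 15 uM unlabeled plus 0.24 uM Alexa 594-labeled, was fibrillized with 20 uM heparin in 100 mM sodium acetate pH 7 for 6 hr at 37 C; 30 uM ThT fluorescence read after 1 hr.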
Sfp PPTase inh: blocks B. subtilis Sfp PPTase activity | Q9F4F7 | Biochemical Sfp PPTase activity, qHTS | Potency, µM, most hits filed as inhibitors | 3.5% of 310,000 active | AID 1490;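 note: the enzyme is Sfp with the accession as filed and its product quenches rhodamine fluorescence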
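With Hepes-Na pH 7.6 buffer containing 10 mM MgCl2, Sfp (15 nM) modified BHQ-2-YbbR (12.5 uM) using rhodamine-CoA (5 uM). Two reads 30 minutes apart at 525/598 nm yielded each well's rate.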
Hits are given with their value; i = inactive; ? = inconclusive; nt = not tested or not shown; [ ] = dose if it differs, or a comment. A selection: hits, their analogues and other compounds. The true share with any hit is near 5.3%. Unless noted, calls come from the whole dose curve; as a rule, active = well fitted curve in the direction sought with a large enough effect; inconclusive = small, poorly fitted or top-dose-only effect, or another doubt; inactive = no such curve, though single readings can be large; an effect the other way counts as inactive or inconclusive.

SMILES	Tau fluor counter	FBPA coupling cs	KDM4E inh	Tau fibril FP	Tau ThT inhib	Sfp PPTase inh
O=c1c(O)c(-c2ccc(O[C@@H]3O[C@H](CO)[C@@H](O)[C@H](O)[C@H]3O)c(O)c2)oc2cc(O)cc(O)c12	nt	i	nt	nt	nt	i
COc1ccc(-c2cn3c(n2)sc2cc(C(=O)NCCC4=CCCCC4)ccc23)cc1	i	nt	nt	i	i	nt
N=C(N)SCc1ccc(O)c([N+](=O)[O-])c1	i	i	i	i	?	79µM
O=C1c2ccccc2C(=O)N1CCc1nc2ccccc2c(=O)n1Cc1ccco1	i	i	i	i	i	50.1µM
O=C(CCc1nc(-c2cccs2)no1)Nc1cccc([N+](=O)[O-])c1	?	nt	nt	i	i	nt
COc1ccc(-c2cn3cccnc3n2)cc1NC(=O)Nc1ccc(Cl)cc1	14µM[quencher]	nt	nt	i	?	nt
N#Cc1ccccc1OCC(O)CNCCNC(=O)Nc1ccccc1 (centres undefined)	i	nt	nt	i	i	i
CCCCn1c(=N)c(S(=O)(=O)c2ccc(C)cc2)cc2c(=O)n3cc(C)ccc3nc21	i	nt	nt	i	i	nt
Cc1nc2ccccc2c(=O)n1Cc1ccco1	i	i	i	i	i	i
O=C(CCC(=O)Nc1ccc(Br)cc1)N/N=C/c1cc([N+](=O)[O-])ccc1O	i	i	?	i	?	i
O=C(O)CCC(=O)NNc1nc(-c2ccccc2)c2cc(Cl)ccc2n1	nt	i	nt	nt	nt	i
O=C(O)c1cccc(N/N=C/c2cc(Br)cc(Br)c2O)c1	17.8µM[quencher]	i	i	?	11.2µM	i
COc1ccc(Oc2ncc3ncc(=O)n(C4CC4)c3n2)cc1	nt	i	nt	nt	nt	i
Cc1[nH]c2ccccc2c1/C=N/Nc1cccc(C(=O)O)c1	?	i	?	i	12.6µM	i
CSCCC(NS(=O)(=O)c1ccc2c(c1)oc(=O)n2C)C(=O)N1CCN(c2cccc(Cl)c2)CC1 (centres undefined)	i	nt	nt	i	i	nt
CCS(=O)(=O)N1CC(=O)N(c2cccc(C)c2C)C(C)(C(=O)NC2CCCCC2)C1 (centres undefined)	i	nt	nt	i	i	nt
N#C/C(=C\c1ccc(O)c(O)c1)C(=O)N1CCCC1	i	i	14µM	i	i	63µM
CC(=C\c1ccccc1)/C=C1/SC(=S)N(CCCC(=O)O)C1=O	nt	i	nt	nt	nt	i
C=CCN1C(=O)/C(=C\c2ccco2)C(C(=O)OC)=C1C	i	i	i	i	i	20µM
O=C(/C=C/c1ccco1)N/C(=C\c1ccco1)C(=O)NCCc1nc2ccccc2[nH]1	i	i	?	i	?	50µM
CCOC(=O)CNC(c1ccccc1)c1cc(Br)ccc1NC(=O)c1ccc(Cl)cc1 (centres undefined)	i	nt	nt	i	i	nt
O=C(OCc1cc2ccccc2[nH]c1=O)c1ccco1	i	i	?	i	i	i
CCC1CN(C(=O)N2CCC(C(=O)NCCCc3ccccc3)CC2)c2ccccc2O1 (centres undefined)	8.91µM[quencher]	nt	nt	i	i	nt
Cc1cc(O)c2ccccc2c1O	nt	nt	nt	nt	nt	i
Cc1nc(NCc2ccco2)c(C#N)c2c1COC(C)(C)C2	i	i	?	i	i	i
SMILES	Tau fluor counter	FBPA coupling cs	KDM4E inh	Tau fibril FP	Tau ThT inhib	Sfp PPTase inh
CO[C@H]1COC(=O)[C@@H](Cc2ccccc2)NC(=O)[C@@H](C)COC(=O)C/C=C\[C@@H]1C	i[11.6 µM]	i	nt	i[11.6 µM]	i[11.5 µM]	i
NNc1cc([N+](=O)[O-])cc2c1C(=O)N(Cc1ccccc1)S2=O (centres undefined)	i	i	i	?	25.1µM	22.4µM
Nc1c(C(=O)NCc2ccccc2)c2nc3ccccc3nc2n1CCCN1CCOCC1	?	i	?	i	?	i
CC(C)OC(=O)CSc1nnc(Cc2ccccc2)n1Cc1ccco1	i	i	i	i	i	22.4µM
O=C(Cn1cnc2ccccc21)N/N=C/c1cccnc1	i	i	i	i	i	i
CCOc1ccc2nc(N3C(=O)/C(=C/c4ccccc4)NC3=S)sc2c1	?	i	i	?	3.5µM	i
C=CCOC(=O)N[C@H](c1ccccc1)C(C(C)=O)C(C)=O	i	i	i	i	i	i
CC1CCN(CCCn2c(=S)[nH]c3c(sc4ccc([N+](=O)[O-])cc43)c2=O)CC1	i	i	i	i	?	56µM
O=[N+]([O-])c1ccc(N2CCCCC2)cc1	i	i	i	i	8.9µM	i
CCOC(=O)c1sc(N)c(C(=O)Nc2ccccc2OC)c1C	i	i	i	i	?	14.1µM
Cc1cccc(NC(=O)CSc2cn(CC(=O)N3CCCCCC3)c3ccccc23)c1	i	nt	nt	i	i	nt
COc1ccc(C(C)n2c(C)c3c(C)nnc(C)c3c2C)cc1 (centres undefined)	i	i	?	i	?	i
COc1cccc(CNC(=O)CCc2nnc3n(CC(C)C)c(=O)c4ccccc4n23)c1	i	nt	nt	i	i	nt
COC(=O)c1c(NC(=O)/C=C/c2ccc(OC)cc2)sc2c1CCC2	i	nt	nt	i	i	nt
COc1ccccc1CN=Cc1[nH]c2ccc(Br)c(Cl)c2c1O	i	-44.0	i	i	?	?
O=C(Nc1sc2c(c1C(=O)O)CCC2)c1ccccc1	i	i	i	i	?	i
O=C(CCC(=O)Nc1ccc(F)cc1)N/N=C/c1cc([N+](=O)[O-])ccc1O	i	i	7.08µM	i	?	i
Cc1ccccc1C(=O)Nc1cccc(NC(=O)c2ccc(C(C)(C)C)cc2)c1	i	nt	nt	i	i	nt
Cc1ccc(-n2ccnc(NCCc3ccc(S(N)(=O)=O)cc3)c2=O)c(C)c1	i	nt	nt	i	i	nt
CS(=O)(=O)c1sc2nc(-c3cccs3)cc(-c3ccccc3)c2c1N	i	i	?	i	?	10µM
COC(=O)c1ccccc1NC1=C/C(=N\S(=O)(=O)c2cccs2)c2ccccc2C1=O	?	i	?	i	?	i
COc1ccc(CNCC(O)COc2ccc(C(C)(C)c3ccccc3)cc2)cc1 (centres undefined)	nt	i	nt	nt	nt	56.2µM
CCc1ccccc1OC[C@@H](O)CN[C@H]1CCCc2ccccc21	i	i	i	i	i	50.1µM
COc1cccc(Cn2c(=O)c(-c3cc(F)cc(F)c3)nc3cnc(N(C)C)nc32)c1	nt	i	nt	nt	nt	i
COc1cccc(/C=N/Nc2nn3cnnc3c3ccccc23)c1O	i	i	18µM	i	?	i
Cn1ncc(Cl)c1C(=O)N/N=C/c1ccccn1	i	-52.7	i	i	i	?
COc1ccc(C(=O)c2sc3nc(-c4ccccc4)ccc3c2N)cc1	10µM[quencher]	i	i	i	?	i
O=C1CCCc2c1cc(C(=O)NC1CCSC1=O)c(=O)n2-c1ccccc1 (centres undefined)	i	-37.8	?	i	i	50.1µM
O=C(Oc1coc(CSc2ncccn2)cc1=O)c1ccco1	i	i	i	i	i	89µM
Oc1c(Br)cc(Br)c2cccnc12	i	i	20µM	i	i	i

Source: PubChem
